# Assay outcomes deposited in PubChem by National Center for Advancing Translational Sciences (NCATS).
# Shown are actives, neighbours in structure and some others; about 13% of the full set was active somewhere.
# Pf growth 96h – inhibits malaria parasite growth, 96 h; P. falciparum luciferase reporter growth, 96 h; Potency, µM (series often up to 28.7 µM), without a hit: top-dose activity change, negative = inhibition, actives largely listed as inhibitors; 6.9% of 320,000 active; AID 504834; further: potency means the concentration at half of the fitted maximal effect
#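 Luminescence readout: decreased luciferase signal marks inhibited growth of reporter-expressing P. falciparum in infected red cells (2% hematocrit, 0.05% parasitemia final), exposed to compound two generations (96 h, 37 C, 5% CO2).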
# HCMV inh – blocks human cytomegalovirus replication. activity change, negative = inhibition, % at 57.5 µM. HFF cells, HCMV-luciferase reporter, 72 h; stronger effect = lower value. 4.5% of 410,000 active. AID 1259415; in the data active means activity change below about -60%; inconclusive means no clear call, values can overlap the other calls; inactive means above about -39%
#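 Compounds were evaluated in HFFs infected with an HCMV luciferase reporter virus (MOI 1 PFU/cell). Luciferase in lysates collected 72 h post infection served as the replication measure.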
# Pf growth 48h – inhibits P. falciparum growth in the first generation, 48 h | P. falciparum luciferase growth in erythrocytes, 48 h | Potency, µM (titrated, usually from 28.7 µM), for inactives: at the top dose activity change, negative = inhibition, actives largely listed as inhibitors | 5.9% of 310,000 active | AID 504832; further: potency means the concentration at half of the fitted maximal effect
#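 Parasite viability was followed by luminescence of a genomically integrated firefly luciferase. Cultures held 0.1% parasitemia at 2% hematocrit (final), incubated under 5% CO2 at 37 C.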
# HCV inh – inhibitors of hepatitis C virus infection. Huh7.5.1 HCVcc-Cre infection, luciferase reporter, 44 h. AID 651820. Potency, µM (series often up to 41.8 µM), for inactives: at the top dose activity change, negative = inhibition, actives largely listed as inhibitors. 3.4% of 340,000 active; further: potency means the concentration at half of the fitted maximal effect
#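 Cells (1,000/well) were plated 4 h before compound, then infected with HCVcc-Cre virus (~0.5 moi). After 44 h further culture, infection was read as luciferase luminescence following a 15 min substrate incubation at room temperature.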
# An asterisk follows results filed as active; i = inactive; ? = inconclusive; . = no result given; [ ] = another dose, or the depositor's remark. Unless noted, the call rests on the fitted dose curve; in most records, active means well fitted inhibition curve with a large enough effect; inconclusive means small, poorly fitted or top-dose-only effect, or another doubt; inactive means no such curve, though single readings can be large or run the other way. On the % scale 0 is the no-effect control and ±100 the full control effect.
SMILES,Pf growth 96h,HCMV inh,Pf growth 48h,HCV inh
COC(=O)C(C)Sc1nnc(Cc2cc(=O)[nH]c(=O)[nH]2)n1-c1cccc(OC)c1 (centres undefined),16%,43,.,17%
CCc1ccc(CNC(=O)c2ccc3nc(C(C)C)oc3c2)cc1,.,-10,.,.
COc1ccc(C)cc1NC(=O)C(Sc1nnc(-c2ccncc2)n1-c1ccc(Cl)cc1)c1ccccc1 (centres undefined),10µM*,12,?,?
C=CCn1c(C)cc(C(=O)COC(=O)/C=C/c2cccc(OC)c2)c1C,3%,?,-5%,13µM*
O=C(Cn1c(=O)oc2ccc(Cl)cc21)NC1CCCCC1,9.3µM*,?,-23%,18%
COc1ccc(-c2cc(C(=O)Oc3ccc(Br)cc3)c3ccccc3n2)cc1,.,19,.,.
CC(=O)c1cccc(NC(=O)C(C)OC(=O)c2ccc(-n3cnnn3)cc2)c1 (centres undefined),12µM*,-25,10µM*,?
COc1ccc(C(=O)N2CCC(NC(=O)C(Cc3ccccc3OC)NC(C)=O)CC2)cc1 (centres undefined),19%,9,-18%,28%
NC(=O)CSC1=N/C(=C\c2ccco2)C(=O)N1c1ccc(OC(F)F)cc1,0%,0,?,-23%
Cc1cc(C(=O)Nc2cc(Br)ccc2O)on1,6%,71,5.2µM*,-5%
COC1=C(c2ccccc2)C(=O)c2ccccc2C1=O,1.2µM*,-28,1.5µM*,?
Cc1ccc(N2CCN(C(=O)C3CCN(c4ncnc5c4nc4n5CCCCC4)CC3)CC2)c(C)c1,.,-62*,.,.
COC(=O)c1cc2ccsc2n1Cc1nc(-c2cccc(Cl)c2)oc1C,4.1µM*,5,.,-12%
COc1cc(C)ccc1OCC(=O)OCC(=O)c1[nH]c(C)c(C(C)=O)c1C,.,-5,.,-5%
CC(C)CCOc1ccc(Cn2c(=O)oc3ccccc32)cc1,.,14,.,.
COc1ccc(C(=O)Nc2ccc(SC(F)F)cc2)cc1,193%,42,313%,?
Cc1ccc(C)c(Cn2c(C3CC(=O)N(c4ccccc4C)C3)nc3ccccc32)c1 (centres undefined),.,-15,.,.
Cc1ccc(NC(=O)c2sc3nc(C)nc(N4CCN(c5ccccn5)CC4)c3c2C)c(C)c1,22%,?,?,3%
COc1ccc2nc(C)cc(Nc3ccc(N4CCN(C)CC4)cc3)c2c1,?,-102*,0%[0.00184 µM],10µM*
Cc1onc(-c2ccccc2)c1C(=O)N1CCCSC1=Nc1ccccc1,?,-35,2.9µM*,13%
Cc1ccc(NS(=O)(=O)c2ccc(OCC(=O)Nc3cccc([N+](=O)[O-])c3)c(C)c2)cc1,15µM*,-9,?,-28%
C/C(=N\NC(=O)C1(C)CC1(Br)Br)c1ccc(NC(=O)C2CCC2)cc1 (centres undefined),5.2µM*,-26,?,?
CCC(=O)c1ccc(N2CCN(S(=O)(=O)c3ccccc3)CC2)c(F)c1,9.3µM*,-3,-5%,-12%
COC(=O)CSc1nnc(-c2ccc(OC)c(OC)c2)o1,-6%,1,12%,2%
O=C(C1=C[C@H](c2ccc(C(F)(F)F)cc2)C[C@H](OCCCCO)O1)N1CCN(Cc2ccccc2)CC1,?,14,?,-8%
SMILES,Pf growth 96h,HCMV inh,Pf growth 48h,HCV inh
Cc1ccc(SCCNC(=O)CN(c2cccc(C)c2C)S(C)(=O)=O)cc1,.,-35,.,.
COc1ccc2c(c1)C1=C(CC2)C(c2ccc(C)cc2)NC(=S)N1 (centres undefined),-1%,?,?,11µM*
COC(=O)c1ccc(Nc2cc(C)nc(-c3ccccc3O)n2)cc1,4%,-9,?,-17%
COC(=O)C1=CN(c2ccc(OC)cc2)C=C(C(=O)OC)C1c1cccc(F)c1,-6%,-8,?,?
CC(=O)C[C@@H]1SC[C@H](c2ccccc2)N1S(=O)(=O)c1ccc(C)cc1,.,27,.,.
O=C(NC1CCCCC1)[C@H](CSCc1ccccc1)N1Cc2ccccc2C1=O,?,-60*,?,-14%
CCOC(=O)c1cc(NC(=O)c2ccc(C)cc2)c(=O)n2c1oc1ccc(Cl)cc12,.,-3,.,.
COc1cc(OC)cc(C(=O)NCCN2C(=O)S/C(=C\c3cccs3)C2=O)c1,0%,-7,2%,8.9µM*
N=C1S/C(=C\c2ccc(-c3cccc(Cl)c3)o2)C(=O)N1c1nccs1,?,-78*,4.7µM*,14%
O=C(CNc1ccccc1F)Nc1cccc(S(=O)(=O)N2CCCCC2)c1,?,-1,?,-3%
CN(Cc1ccccc1)S(=O)(=O)c1ccc2c(c1)NC(=O)CC(=O)N2,10µM*,9,51%,3%
Cc1ccc(NC(=S)NCCc2ccc(F)cc2)c(C)c1,-18%,?,-16%,2%
CCOC(=O)c1c(NC(=O)CC)sc(C(=O)N2CCCCC2)c1C,13µM*,26,.,-28%
Oc1ccc(Cl)cc1CNCc1ccc(Cl)cc1,5.9µM*,10,3.7µM*,46%
CC(C)CC(=O)NC(=S)NNC(=O)c1ccc(NC(=O)C2CCCCC2)cc1,13µM*,?,?,?
CC1(C)CC(=O)C2=C(C1)NC(Nc1nc3ccccc3o1)=NC21CCCCC1,9.3µM*,64,?,6%
C/C(CCC12CC3CC(CC(C3)C1)C2)=N\NC(N)=S,?,-37,.,11µM*
Cc1c(C)n(Cc2ccccc2)c2ncnc(Cl)c12,19%,-88*,10%,?
CC(C)Nc1nc(-c2cccnc2)nc(-c2ccc(Cl)cc2)c1C#N,2.3µM*,?,0%[0.00184 µM],-10%
O=C(NCc1ccccn1)c1ccccc1OCc1ccc(Cl)cc1Cl,15µM*,-30,?,-22%
Cc1ccccc1Cn1c(=O)n(CC2CCC(C(=O)N3CCC(C)CC3)CC2)c(=O)c2sccc21 (centres undefined),.,-75*,.,.
Cc1c(Cl)cccc1NC(=O)N1CCCC1,20%,-19,8%,-22%
Cc1cccc(-c2cccc(NC(=O)C3CCCN(C(=O)c4ocnc4C)C3)c2)c1 (centres undefined),?,14,-9%,?
Cc1cc(-n2c(SCc3ccccc3F)nc3[nH]ncc3c2=O)ccc1Cl,.,-64*,.,.
Cc1cc(S(=O)(=O)N(Cc2ccc(F)cc2)CC2CCCO2)ccc1-n1cnnn1 (centres undefined),?,-3,?,2%
Cc1ccc2cc(/C=N/Nc3nc4ccccc4[nH]3)c(Cl)nc2c1,?,5,0.74µM*,1%
CCOC(=O)c1c(C)oc2ncnc(Nc3cc(C)cc(C)c3)c12,.,-7,.,.
O=C(NCC1CCN(c2ccc(S(=O)(=O)N3CCOCC3)cc2)CC1)Nc1ccccc1,?,?,?,-17%
O=C(CSc1nc(C2CCCCC2)nc2ccccc12)N1CCCC1,-25%,-101*,?,-26%
